In PubChem BioAssay (NCI) one finds growth inhibition data, which are given here for 21 compounds.

Assay [1] is described as follows: NCI Yeast Anticancer Drug Screen. Data for the rad50 strain (AID 155).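 Further: 0% = growth of vehicle-only cultures of the same strain.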 As to conditions: S. cerevisiae rad50 strain growth inhibition; at 50.0 µM; hits give high values. Put shortly:
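DNA repair mutant yeast, compound exposure, growth read-out; inhibition is taken relative to vehicle.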

The nature of assay [2]: NCI Yeast Anticancer Drug Screen. Data for the mec2-1 strain (AID 157). As to conditions: S. cerevisiae mec2-1 strain, at 50.0 µM, hits give high values. Summed up:
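Readout is yeast growth inhibition, normalised to vehicle-treated controls, in the mec2-1 strain exposed to compound.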

A short description of assay [3]: NCI Yeast Anticancer Drug Screen. Data for the sgs1 mgt1 strain (AID 161).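 Further: 0% = growth of cultures given vehicle only.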 Particulars: S. cerevisiae sgs1 mgt1 strain, at 50.0 µM, hits give high values. Put shortly: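 This yeast growth screen uses a strain with defined DNA-repair lesions; compound-treated growth is compared with vehicle-treated growth.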
A short description of assay [4]: NCI Yeast Anticancer Drug Screen. Data for the cln2 rad14 strain (AID 165).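 Further: 0% = growth equal to vehicle treated cultures.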 Particulars: S. cerevisiae cln2 rad14 strain, at 50.0 µM, hits give high values. Summed up: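 Relative to vehicle controls, growth inhibition of compound-treated cln2 rad14 yeast was recorded.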
A short description of assay [5]: NCI Yeast Anticancer Drug Screen. Data for the bub3 strain (AID 167). Particulars: S. cerevisiae bub3 mutant strain, at 50.0 µM, hits give high values. Summed up: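 In this screen, a yeast mutant lacking normal mitotic checkpoint function is challenged with compound. Relative growth versus vehicle gives the inhibition value.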
Assay [6] is described as follows: NCI Yeast Anticancer Drug Screen. Data for the mlh1 rad18 strain (AID 175). As to conditions: S. cerevisiae mlh1 rad18 strain growth inhibition; at 50.0 µM; hits give high values. Put shortly: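 Test agents were incubated with a yeast strain of defined genotype (DNA damage repair defect). Inhibition of growth was derived by comparison with vehicle-exposed cultures.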

Molecules are shown by their SMILES. Compounds without any hit were thinned out: in the full panel of roughly 79,000, 15% have a hit. Values without a mark were called inactive. Active and inactive are the calls of the source. No stated cut-off is given here; in the data, active means growth inhibition above about 70%; inactive means the rest. Where a SMILES comes first, the peptide text is derived from it. The star is where a group is joined. Cbz = O=C(OCc1ccccc1)*

On to `CC(NCc1cc(O)c(CNC(C)c2ccccc2)cc1O)c1ccccc1` (stereo unspecified), for which the growth inhibition in assay [1] was 4.55%; in assay [2], 0.4%; in assay [3], 17.1%; in assay [4] it was 25.2%; in assay [5], 12.4%; in assay [6] it was 1.95%.
Take `CCC(C)OC(=S)S.[Cu+2]` (stereo unspecified): the growth inhibition in assay [1] is -23.6%; in assay [2], 19.4%; in assay [3], -0.85%; in assay [4], -4.8%; in assay [5] it was -76.5%; in assay [6] it was -44.9%.
Regarding `CN(C)C(=O)C(NCCO)c1ccccc1` (stereo unspecified), the growth inhibition in assay [1] is -12.6%; in assay [2] it was -20.4%; in assay [3], -11.2%; in assay [4] it was -27.8%; in assay [5], 14%; in assay [6], 0.3%.
Consider `N#CC1(C(c2cccc3ccccc23)c2cccc3ccc4ccccc4c23)CC(=O)OC1=O` (stereo unspecified), for which the growth inhibition was 5.25% in assay [1]; -11.4% in assay [2]; 14.1% in assay [3]; 12.1% in assay [4]; -2.55% in assay [5]; 9.65% in assay [6].
`O=C1CSC(=S)N1Nc1ccccc1`: the growth inhibition was 2.45% in assay [1]; -22.2% in assay [2]; 22.2% in assay [3]; 3.15% in assay [4]; -15.8% in assay [5]; -10.1% in assay [6].
With `C[C@@H]1C[C@H]2[C@@H]3CCC4=CC(=O)C=C[C@]4(C)[C@@]3(F)[C@@H](O)C[C@]2(C)[C@@]1(O)C(=O)CO`, the growth inhibition in assay [1] was 11.8%; in assay [2] it was -22.3%; in assay [3] it was -16.2%; in assay [4], 3.45%; in assay [5] it was -5.1%; in assay [6] it was 28.1%.
For `CC(=O)NCCc1ccc(OC(C)=O)c(OC(C)=O)c1`, the growth inhibition in assay [1] is 0.15%; in assay [2] it was -10.6%; in assay [3], 26.2%; in assay [4], 6.45%; in assay [5], 23.4%; in assay [6], 16.1%.
For the compound `CCCCOC(=O)C(C)OC(=O)COc1ccc(Cl)cc1C` (stereo unspecified), the growth inhibition was 5.05% in assay [1]; -13.7% in assay [2]; 15.4% in assay [3]; -40.7% in assay [4]; 2.25% in assay [5]; -1.05% in assay [6].
Take `O=C1C[C@@H]2CCCC[C@@H]2C12SCCS2`: the growth inhibition is -10.9% in assay [1]; -18.6% in assay [2]; -6.95% in assay [3]; 13.8% in assay [4]; -9.45% in assay [5]; -5.25% in assay [6].
Take `N#Cc1cc([N+](=O)[O-])ccc1NC(=O)C(=O)Nn1c(=S)[nH]c2ccccc2c1=O`: the growth inhibition in assay [1] was -2.25%; in assay [2], -2.6%; in assay [3] it was -34.5%; in assay [4], 14.6%; in assay [5], 10.3%; in assay [6] it was 5.9%.
Take `COc1ccc2[nH]c3c(c(=O)c2c1)CCCC3`: the growth inhibition in assay [1] is -1.15%; in assay [2], -12.9%; in assay [3], 2.85%; in assay [4] it was -6.2%; in assay [5] it was 5.8%; in assay [6], -12.7%.
Consider `CC(COc1ccccc1)N(CCCl)Cc1ccccc1` (stereo unspecified), for which the growth inhibition is 2.7% in assay [1]; 10.8% in assay [2]; -1.4% in assay [3]; -43.3% in assay [4]; 38% in assay [5]; 1.8% in assay [6].
As for `N#Cc1c(N)[nH]c(=S)c(C#N)c1-c1ccccc1`, the growth inhibition is 45.9% in assay [1]; 35.5% in assay [2]; 47.4% in assay [3]; 33.5% in assay [4]; 31.4% in assay [5]; 35.1% in assay [6].
`CC1=C(O)c2ccccc2C(=O)C1=O`: the growth inhibition in assay [1] is 25.4%; in assay [2] it was 16.8%; in assay [3] it was 40.3%; in assay [4], 36.2%; in assay [5], 12.8%; in assay [6], 23.8%.
Take `FC(F)(F)c1cc(Cl)c2ccc3ccccc3c2n1`: the growth inhibition was 8.65% in assay [1]; 5.3% in assay [2]; 1.9% in assay [3]; -62.4% in assay [4]; 3.65% in assay [5]; -12.8% in assay [6].
For `O=[N+]([O-])c1ccc2cccc3c2c1CC3`, the growth inhibition in assay [1] was 24.4%; in assay [2], 18.1%; in assay [3] it was 1.85%; in assay [4] it was -19.4%; in assay [5] it was 8.95%; in assay [6] it was 22.6%.
As to `Cc1cc2ccccc2n1S(=O)(=O)c1ccccc1`, the growth inhibition in assay [1] was 54%; in assay [2] it was 45.4%; in assay [3], 18.4%; in assay [4], 35%; in assay [5] it was 61%; in assay [6] it was 66.3%.
Turning to `O=C(OC1CCCCC1)C(=O)OC1CCCCC1`, the growth inhibition in assay [1] was 3.3%; in assay [2] it was -2.3%; in assay [3], 1.35%; in assay [4], -37.2%; in assay [5], -5.45%; in assay [6], 14%.
As to `C[n+]1ccccc1C(O)C(O)c1cccc[n+]1C` (stereo unspecified), the growth inhibition in assay [1] was 6.05%; in assay [2], 1.65%; in assay [3], 8.85%; in assay [4] it was 23.4%; in assay [5], -8.45%; in assay [6], 9.6%.
Take `CC(C)CC(NC(=O)C(CO)NC(=O)OCc1ccccc1)C(=O)NC(Cc1ccc(O)cc1)C(N)=O` (stereo not drawn) (Cbz-Ser-Leu-Tyr-NH2; configuration not given here): the growth inhibition was 47.5% in assay [1]; -8.05% in assay [2]; 27.6% in assay [3]; 4.9% in assay [4]; 3.95% in assay [5]; 13.7% in assay [6].
For `O=[N+]([O-])c1cccc([I+]c2cccc([N+](=O)[O-])c2)c1`, the growth inhibition in assay [1] is 98.5% (active); in assay [2], 95.8% (active); in assay [3], 97.7% (active); in assay [4] it was 96.5% (active); in assay [5], 97.2% (active); in assay [6] it was 98.2% (active).
